Assay outcomes deposited in PubChem by National Center for Advancing Translational Sciences (NCATS).
HT1080 IDH1KD tx = toxicity to HT-1080 IDH1 knockdown cells (counter line). HT-1080 IDH1 knockdown viability, ATP luminescence, 48 h. Potency, µM (titrated, usually from 46.1 µM), without a hit: top-dose activity, negative = toxicity, most hits filed as cytotoxic. actives 2% (n = 360,000). AID 686971;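 note: 0% = DMSO wells and -100% = cell-free medium wells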
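Luminescent ATP read-out (CellTiter-Glo, 10 min at room temperature) after 48 h compound exposure at 37 °C gave viability of IDH1-knockdown HT-1080 cells. Activity was normalised to DMSO and cell-free wells, then fitted as concentration-response curves.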
TDP1 cell noCPT = qHTS for Inhibitors of human tyrosyl-DNA phosphodiesterase 1 (TDP1): qHTS in cells in absence of CPT | DT40 Tdp1-/- hTDP1 cells, no CPT, ATP luminescence, 48 h | Potency, µM (doses to about 46.2 µM), without a hit: at the highest dose activity change, negative = growth inhibition, actives largely listed as inhibitors | actives 15% (n = 420,000); note: % is set by controls: 0 for no effect and ±100 for the full control effect; nearly all actives have a fitted effect of over 55% in size
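Luminescent ATP content (CellTiter-Glo) served as the growth readout. Knockout chicken DT40 cells expressing human TDP1 were exposed to compounds without camptothecin for a minimum 48 hr at 37 °C.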
HepG2 viability = kills HepG2 cells in TGF-b inhibitor counter-screen; HepG2 CAGA-GFP viability, ATP luminescence, 18 h; Potency, µM (doses to about 46.1 µM), for inactives: at the top dose activity change, negative = cytotoxicity, most hits filed as cytotoxic; actives 0.76% (n = 410,000); AID 588856
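HepG2 CAGA-GFP cells (1000/well, DMEM with 1% FBS) received compound, then TGF-beta at 500 pg/mL final, and were incubated 18 hours at 37 degrees C. Viability was read by CellTiter-Glo luminescence. Media-only wells were set as complete cell-killing and DMSO as no toxicity.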
HT1080-NT tox = kills 2HG-producing HT-1080-NT fibrosarcoma cells. AID 686970. HT-1080-NT fibrosarcoma viability, CellTiter-Glo ATP luminescence, 48 h. Potency, µM (series often up to 46.1 µM), for inactives: top-dose activity, negative = less viability, actives largely listed as cytotoxic. actives 1.6% (n = 360,000);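 note: NT is the 2HG producing partner of a matched IDH1 knockdown line; 0% = DMSO-treated cells and -100% = media-only wells without cells; nearly all actives have a fitted effect of over 55% in size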
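Luminescent CellTiter-Glo readout after 48 hours of compound exposure at 37 degrees C defined viability of HT-1080-NT cells. Activity was normalized to DMSO wells and cell-free media wells; concentration-response curves were fitted and assigned curve classes.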
TGFb inhibitor = TGF-b pathway inhibition; HepG2 CAGA-GFP TGF-b/SMAD3 reporter, GFP fluorescence, 18 h; TGF-beta stimulated, 500 pg/mL final; Potency, µM (series often up to 46.1 µM), inactives show top-dose activity, negative = inhibition, actives largely listed as inhibitors; actives 1.2% (n = 410,000); AID 588855; note: % is set by controls: 0 for no effect and ±100 for the full control effect; nearly all actives have a fitted effect of over 65% in size
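Smad-responsive CAGA-GFP expression was quantified in HEPG2 cells exposed to compounds and 500 pg/mL final TGF-beta for 18 h at 37 degrees C; unstimulated wells defined full inhibition.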
DT40 TDP1 CPT = growth inhibition of DT40 Tdp1-/-;hTDP1 cells with camptothecin (screen for TDP1 inhibitors); Potency, µM (titrated, usually from 46.2 µM), for inactives: at the highest dose activity change, negative = growth inhibition, hits mostly inhibitors; actives 12% (n = 420,000); chicken DT40 Tdp1-/-;hTDP1 cells + 20 nM CPT, ATP luminescence, 48 h; note: % is set by controls: 0 for no effect and ±100 for the full control effect; nearly all actives have a fitted effect of over 55% in size
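Chicken DT40 Tdp1-/- cells stably complemented with human TDP1 were seeded at 400 cells/well in medium containing 20 nM camptothecin, exposed to pin-transferred compounds, and grown at 37 °C for at least 48 hr. Viability was read as ATP luminescence.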
Numbers without * were called inactive; ? = inconclusive; nt = no result given; [ ] = remark or other dose. Hits are enriched below; roughly 17% of the tested compounds scored in any of these assays. Calls come from the whole dose curve; as a rule, active = well fitted curve in the direction sought with a large enough effect; inconclusive = small, poorly fitted or top-dose-only effect, or another doubt; inactive = no such curve, though single readings can be large; an effect the other way counts as inactive or inconclusive. Potency is the fitted concentration of half-maximal effect.

SMILES	HT1080 IDH1KD tx	TDP1 cell noCPT	HepG2 viability	HT1080-NT tox	TGFb inhibitor	DT40 TDP1 CPT
COc1ccc(CNCc2cc3c(C(C)(C)C)nn(-c4ccccc4)c3[nH]c2=O)cc1	?	18.4µM*	-67.2%	?	-38.5%	25.9µM*
CCCCc1c(C)nc2ccc(C)cc2c1SCCC(=O)O	-14.0%	9.2µM*	-11.7%	-7.9%	-16.2%	?
Cn1c(/C(C#N)=C/c2ccccc2Br)nc2ccccc21	nt	11.6µM*	-52.6%	nt	nt	14.6µM*
Cc1ccc(-c2csc3ncnc(Sc4nnnn4-c4ccccc4)c23)cc1	nt	5.62µM*	-97.2%	nt	6.31µM*	7.08µM*
Cc1nc2ccccc2nc1C	nt	6.4%	3.2%	nt	0.8%	9.9%
C[C@]12C=CC(=O)N[C@@H]1CC[C@@H]1[C@@H]2CC[C@]2(C)[C@@H](C(=O)Nc3cc(C(F)(F)F)ccc3C(F)(F)F)CC[C@@H]12	nt	-10.7%	nt	nt	nt	-13.2%
C/C(=N\NC(=O)COc1ccccc1[N+](=O)[O-])c1cccc(NC(=O)c2ccncc2)c1	-2.2%	8.2µM*	0.0%	0.2%	-14.7%	?
CC(Sc1ccc(Cl)cc1)C(=O)NNC(=O)c1ccco1 (stereo unspecified)	4.2%	8.9%	5.4%	-1.7%	1.0%	6.0%
COc1ccc(CCn2c(=N)c(C(=O)NC3CCCC3)cc3c(=O)n4cccc(C)c4nc32)cc1	-7.3%	1.84µM*	12.1%	-4.2%	16.5%	1.46µM*
CC(C)Oc1ccc(F)cc1-c1cc(C(=O)Nc2ccccc2)[nH]n1	24.7%	?	4.2%	5.1%	3.4%	?
COc1ccc(S(=O)(=O)N2CCOCC2)cc1N=Nc1sc(N)nc1-c1ccccc1	-28.7%	2.31µM*	-18.4%	-21.1%	1.4%	-29.7%
O=C(CN1Cc2ccccc2OC(c2ccsc2)C1)NCC1OCCc2ccccc21 (stereo unspecified)	nt	-31.1%	nt	nt	nt	25.6%[9.04 µM]
CCN(C(=O)CSc1nnc(-c2cc3occc3n2C)n1-c1ccccc1C)c1ccccc1	nt	-26.9%	3.7%	nt	9.9%	-22.2%
COc1ccc(-c2noc(CNC(=O)COc3cccc(C)c3C)n2)cc1	nt	20.6µM*	-20.3%	nt	?	?
COc1cccc(-c2ccc3ncnc(NCc4cccnc4)c3c2)c1	nt	?	-9.1%	nt	-20.5%	11.6µM*
CCc1nc2ccc(C(=O)NCCCN3CCN(c4ccccc4F)CC3)cc2nc1CC	?	23.1µM*	-17.9%	-5.0%	-13.9%	?
CCOC(=O)C1(S(=O)(=O)c2ccccc2)CCN(Cc2ccc(Cl)cc2)CC1	-14.8%	?	-14.5%	0.1%	-25.2%	?
COc1ccc(C(=O)Cn2c(C)nc([N+](=O)[O-])c2Br)cc1	?	23.1µM*	-26.6%	?	?	7.31µM*
CC(=O)Nc1ccc(NC(=O)C2CCCN2S(=O)(=O)c2cccc3nsnc23)cc1 (stereo unspecified)	1.0%	2.3%	-0.2%	2.3%	2.1%	-8.0%
Cc1c(C)n(Cc2ccccc2)c2ccc(C(=O)NCCCN3CCOCC3)cc12	?	?	-32.4%	?	-8.2%	?
O=C(Cc1ccc(OCCc2ccccc2)cc1)NO	nt	?	-37.4%	nt	-10.0%	?
CC(C)(C)N(Cc1ccc2c(c1)OCO2)C(=O)/C=C\S(=O)c1ccccc1 (stereo unspecified)	13µM*	3.66µM*	17.8µM*	-26.2%	11.2µM*	5.17µM*
O=C(NC1CCCC1)C1CCN(C(=O)c2ccccc2Cl)CC1	4.5%	-2.4%	4.7%	-0.8%	-1.7%	7.9%
COc1cccc(-c2nc(SCC(=O)NC3CCCC3)c(-c3ccc(C)cc3)[nH]2)c1	nt	?	-48.9%	nt	?	?
CC[N+]1(CC)CCC(=C(c2ccccc2)c2ccccc2)C1C (stereo unspecified)	nt	3.35µM*	nt	nt	nt	5.31µM*
SMILES	HT1080 IDH1KD tx	TDP1 cell noCPT	HepG2 viability	HT1080-NT tox	TGFb inhibitor	DT40 TDP1 CPT
S=c1nccc(-c2ccc(Cl)cc2)[nH]1	3.7%	20.6µM*	13.8%	14.2%	-2.3%	?
CCc1nc2ccc(C(=O)NCCCn3ccnc3)cn2c1N(CC)C(=O)NCCc1ccccc1	0.0%	-4.1%	-17.7%	3.5%	-4.5%	-13.7%
CC(C)C(O)(c1ccccc1)C(CN1CCOCC1)c1ccccc1 (stereo unspecified)	7.2%	?	-27.4%	0.8%	-14.8%	?
Cc1c(CC(=O)NC(C)C)c(=O)oc2cc3c(cc12)CCC(C)(C)O3	0.2%	?	-19.6%	16.8%	0.0%	20.6µM*
COCCCN1C(=O)N(c2ccccc2)C(=O)C1CC(=O)Nc1ccc(F)cc1 (stereo unspecified)	-0.1%	-1.4%	-16.5%	0.4%	-2.4%	?
COc1ccc(C2Nc3ccccc3C(=O)N2c2ccc(Cl)cc2)cc1COc1ccc(NC(C)=O)cc1 (stereo unspecified)	nt	14.1µM*	-17.7%	nt	-4.8%	?
CCOc1cc(CNC(=O)c2ccc(Cn3c(=O)c4cccn4c4cccnc43)cc2)ccc1OC	nt	?	-15.0%	nt	-14.2%	-27.9%
O=S1(=O)CC(N2CCCC2)CN1CCc1ccccc1 (stereo unspecified)	4.1%	-9.1%	1.0%	18.1%	0.5%	-19.7%
COc1ccc(OCCCC(=O)N(CCC2=CCCCC2)c2c(N)n(Cc3ccccc3)c(=O)[nH]c2=O)cc1	-16.3%	?	-32.3%	-18.6%	?	-1.2%
COc1ccccc1/C=C/CN1CCCC(CO)(Cc2cccc(Cl)c2)C1 (stereo unspecified)	16.4µM*	23.1µM*	-51.3%	25.9µM*	?	?
N#Cc1ccccc1S(=O)(=O)N1CCN(CC(O)c2ccccc2)CC1 (stereo unspecified)	-1.7%	-27.8%	-14.9%	0.5%	-18.3%	-15.8%
Cc1nnc(NC(=O)c2nc(S(=O)(=O)Cc3ccccc3)ncc2Cl)s1	20.6µM*	11.6µM*	-129.5%	14.6µM*	?	9.2µM*
COc1ccc2c(c1)OC(C)CN(CCNC(=O)c1ccc(-n3cccn3)cc1)C2 (stereo unspecified)	nt	-19.1%	nt	nt	nt	6.1%[9.04 µM]
Cc1cccc(C)c1NC(=O)c1nc(S(=O)(=O)Cc2ccccc2F)ncc1Cl	nt	5.01µM*	-99.7%	nt	?	1.26µM*
Cc1ccc(NC(=O)C(=O)NCCc2c[nH]c3ccccc23)cc1C	?	-21.0%	12.2%	-18.7%	0.4%	-5.5%
O=C(N/N=C/c1ccco1)c1cc(-c2cccc(Br)c2)nc2ccccc12	?	5.8µM*	-33.9%	?	-17.5%	?
